Bioassay records from PubChem BioAssay.
TAR Tat displ: TAR RNA-Tat peptide displacers, HIV-1, primary screen, biochemical, FRET, FAM/TAMRA-labeled Tat. HIV-1 TAR RNA, Tat peptide displacement FRET; stronger effect = higher value. z-score (test concentration not listed). 100,000 tested, 0.6% active; active = z-score of 3 or more in at least 2 runs
CDC25B-CDK2 inh: primary biochemical HTRF screen for blockers of M-phase inducer phosphatase 2 binding to CDK2/cyclin A; z-score (concentration not given with the values); HTRF CDC25B-CDK2/CyclinA binding, anti-His/anti-Flag; stronger effect = higher value; P30305+P24941; 94,000 tested, 0.72% active; in the data active = z-score above about 3.2
Starred values were filed as active, the others as inactive; . = not tested or not shown. Sampled rows, rich in hits. Any-hit rate of the full collection: about 0.93%.

SMILES | TAR Tat displ | CDC25B-CDK2 inh
COCCOC(=O)c1c(C)oc2ccc(NS(=O)(=O)c3cc(C)ccc3C)cc12 | . | -3.5
O=C1c2ccccc2S(=O)(=O)N1CC(O)COc1ccccc1 (stereo not drawn) | . | -1.2
COCCCN1CCn2c(nc3cc(NC(=O)NC4CCCCC4)ccc32)C1 | -8.9 | 0.2
COCCNc1cc(N2CCN(C3CCCCC3)CC2)c2noc3c2c1C(=O)c1ccccc1-3 | 8.1* | -0.67
Cc1ccc(-c2nnn3c2nc(NCc2ccco2)c2ccccc23)cc1 | 1.2 | -2
COc1ccc(-c2noc(CC3CCCCC3)n2)cc1OC | 1.6 | 16*
Fc1ccccc1CNc1nc(-c2ccccc2)no1 | 1.5 | .
Cn1c(C(=O)NCc2ccccc2Br)cc2oc3ccccc3c21 | -0.04 | 10*
O=c1cc(CSc2ccc(Cl)cc2)nc2sc(-c3ccco3)nn12 | 1.6 | -2.2
c1ccc(CCCNc2ccc(-c3cccs3)nn2)cc1 | 0.12 | .
O=C1c2ccccc2-c2onc3c(N4CCN(C(=O)c5ccco5)CC4)cc(NCc4ccco4)c1c23 | 15* | 1.6
COc1cc(OC)c(NC(=O)N2CCCC(CN3CCc4ccccc4C3)C2)cc1Cl (stereo not drawn) | -0.3 | .
Cc1ssc(=S)c1-c1ccccc1 | . | 5.7*
COc1cc(CNCCSc2nnnn2C)cc(Br)c1OCc1ccc(F)cc1 | 1.5 | 1.4
Cc1ccc(NC(=O)Nc2cccnc2)cc1Cl | . | 0.99
O=C(Nc1ccc(S(=O)(=O)Nc2ncccn2)cc1)c1nn(-c2ccccc2)ccc1=O | 0.19 | -1.1
COc1cc(C2CC(=O)N3CN(Cc4ccco4)CSC3=C2C#N)ccc1OCc1ccccc1 (stereo not drawn) | -1.2 | -0.88
COc1ccc(NC(=O)c2sc(=S)n3c2[nH]c(=O)c2ccccc23)cc1OC | 3.6 | .
Cc1cc(C)n(-c2nc3c(c(=O)n2CC(=O)NC(C)(C)C)CCCC3)n1 | 1.3 | .
CCCCN(C1CCN(C)CC1)S(=O)(=O)c1c(C)[nH]c(C)c1C(=O)OCC | 0.24 | .
Cc1cccc(-c2nc3nc(C)cc(N4CCOCC4)n3n2)c1 | 1.1 | -0.86
O=C(NCc1csc(-c2ccccc2)n1)[C@H]1CSCN1C(=O)C1CCCO1 (stereo partly drawn) | 1.8 | .
Cc1ccc2cc(NC(=O)C3CC(=O)N(Cc4ccc(F)cc4)C3)ccc2n1 (stereo not drawn) | . | 6.6*
Cc1ccc2oc(C(=O)N(Cc3ccccc3Cl)C3CCS(=O)(=O)C3)cc(=O)c2c1 (stereo not drawn) | -0.49 | -0.51
Cn1ncc2c(Nc3cccc(Cl)c3)nc(N3CCOCC3)nc21 | 0.91 | .
SMILES | TAR Tat displ | CDC25B-CDK2 inh
COc1ccc(-c2cc3nc(C)cc(NCc4cccnc4)n3n2)cc1OC | 5.1* | -2.1
Cc1ccc(N(C)S(=O)(=O)c2ccc(CN3C(=O)c4cccnc4C3=O)s2)cc1 | 0.33 | .
Cc1nc2cc(Nc3nnc(-c4ccc(Cl)cc4)c4ccccc34)ccc2n1C | . | 14*
Cn1c(=O)c2c(-c3ccccc3Br)n(-c3ccccc3)cc2n(C)c1=O | 0.54 | -0.69
Cc1nn(CC(=O)N2CCN(c3ccc(Cl)cc3)CC2)c(=O)c2cc3sccc3n12 | -0.12 | -1.6
Cc1oc(-c2ccc(Cl)cc2)cc1-c1nn2c(-c3ccco3)nnc2s1 | 1.4 | -1.3
Cc1nc2ccccn2c(=O)c1Cc1nnc(SCC(=O)Nc2ccc(Cl)cc2)n1C | -0.6 | -0.52
COCCNc1ncnc2sc(C(=O)O)c(C)c12 | 2.5 | .
